Experiments:
Experiment in all cases: log2 ratio of Biotin-Ahx-Ub-VS probe labelling (fragment/DMSO); higher = less target engagement (more negative = stronger competition), active = hit call of the paper (q ≤ 0.05, log2 ratio ≤ -1)
Details in all cases: compound concentration: 200 uM; treatment time: 3 h
USP42 = target: T1, USP42 (UniProt Q9H9J4)
T1 sequence (whole entry): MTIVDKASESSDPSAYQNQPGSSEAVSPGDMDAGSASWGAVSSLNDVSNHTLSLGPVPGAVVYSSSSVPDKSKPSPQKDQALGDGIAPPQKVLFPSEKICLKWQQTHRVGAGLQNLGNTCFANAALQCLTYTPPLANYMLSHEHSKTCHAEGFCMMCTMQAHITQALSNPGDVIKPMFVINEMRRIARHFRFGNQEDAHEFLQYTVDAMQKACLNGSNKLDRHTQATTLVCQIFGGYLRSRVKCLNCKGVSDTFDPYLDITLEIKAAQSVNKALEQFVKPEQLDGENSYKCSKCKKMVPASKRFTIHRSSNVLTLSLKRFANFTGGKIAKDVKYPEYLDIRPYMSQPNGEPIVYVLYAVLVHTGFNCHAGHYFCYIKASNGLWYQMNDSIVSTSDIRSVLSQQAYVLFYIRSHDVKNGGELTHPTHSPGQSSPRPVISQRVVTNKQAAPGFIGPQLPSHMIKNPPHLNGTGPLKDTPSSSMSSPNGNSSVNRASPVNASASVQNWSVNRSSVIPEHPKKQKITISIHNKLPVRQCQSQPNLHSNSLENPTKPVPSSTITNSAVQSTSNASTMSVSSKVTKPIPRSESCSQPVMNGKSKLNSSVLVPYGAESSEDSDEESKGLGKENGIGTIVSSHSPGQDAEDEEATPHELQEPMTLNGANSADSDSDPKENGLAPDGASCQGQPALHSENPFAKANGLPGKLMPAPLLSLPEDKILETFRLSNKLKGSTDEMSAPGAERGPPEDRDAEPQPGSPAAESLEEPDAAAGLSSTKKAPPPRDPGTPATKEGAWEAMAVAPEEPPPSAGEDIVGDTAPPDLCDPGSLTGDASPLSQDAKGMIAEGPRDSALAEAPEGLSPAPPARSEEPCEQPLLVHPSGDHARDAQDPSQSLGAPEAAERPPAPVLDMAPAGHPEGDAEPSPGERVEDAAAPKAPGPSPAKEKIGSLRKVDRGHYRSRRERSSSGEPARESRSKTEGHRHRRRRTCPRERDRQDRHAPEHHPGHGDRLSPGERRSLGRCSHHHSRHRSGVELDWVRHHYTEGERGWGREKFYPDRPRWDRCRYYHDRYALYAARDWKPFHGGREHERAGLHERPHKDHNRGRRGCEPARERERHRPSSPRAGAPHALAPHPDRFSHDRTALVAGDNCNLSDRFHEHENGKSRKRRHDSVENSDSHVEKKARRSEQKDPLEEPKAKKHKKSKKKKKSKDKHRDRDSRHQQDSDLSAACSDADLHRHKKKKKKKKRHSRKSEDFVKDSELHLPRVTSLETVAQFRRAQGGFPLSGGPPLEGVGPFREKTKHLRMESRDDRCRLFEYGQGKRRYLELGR
Method in brief: (§1)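 HEK293T lysate in Tris/CHAPS/IGEPAL buffer with protease inhibitors (495 µg per sample) was given fragment at 200 µM or vehicle for 3 h, in triplicate. It then received Biotin-Ahx-Ub-VS at 0.5 µM final for 1 h. Labelled DUBs were NeutrAvidin-enriched, digested with LysC and trypsin, and run by diaPASEF LC-MS/MS. Values are average log2 fragment/vehicle ratios by unpaired t-test on global-median-normalised Spectronaut quantities of proteins with ≥2 unique peptides.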

USP46 = USP46 (UniProt P62068)
Chain of USP46 (P62068 whole entry): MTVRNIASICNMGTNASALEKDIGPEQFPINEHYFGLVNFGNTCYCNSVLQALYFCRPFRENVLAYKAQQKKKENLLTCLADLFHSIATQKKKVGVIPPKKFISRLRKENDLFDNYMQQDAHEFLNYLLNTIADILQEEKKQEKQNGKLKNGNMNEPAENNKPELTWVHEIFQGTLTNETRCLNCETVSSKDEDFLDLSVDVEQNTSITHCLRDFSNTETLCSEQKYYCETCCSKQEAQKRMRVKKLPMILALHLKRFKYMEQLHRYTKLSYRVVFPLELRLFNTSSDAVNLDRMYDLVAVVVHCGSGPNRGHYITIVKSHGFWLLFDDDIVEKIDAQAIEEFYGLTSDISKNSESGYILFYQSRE
Method in brief: as §1

USP47 = target: T2, USP47 (UniProt Q96K76)
T2 sequence (whole entry): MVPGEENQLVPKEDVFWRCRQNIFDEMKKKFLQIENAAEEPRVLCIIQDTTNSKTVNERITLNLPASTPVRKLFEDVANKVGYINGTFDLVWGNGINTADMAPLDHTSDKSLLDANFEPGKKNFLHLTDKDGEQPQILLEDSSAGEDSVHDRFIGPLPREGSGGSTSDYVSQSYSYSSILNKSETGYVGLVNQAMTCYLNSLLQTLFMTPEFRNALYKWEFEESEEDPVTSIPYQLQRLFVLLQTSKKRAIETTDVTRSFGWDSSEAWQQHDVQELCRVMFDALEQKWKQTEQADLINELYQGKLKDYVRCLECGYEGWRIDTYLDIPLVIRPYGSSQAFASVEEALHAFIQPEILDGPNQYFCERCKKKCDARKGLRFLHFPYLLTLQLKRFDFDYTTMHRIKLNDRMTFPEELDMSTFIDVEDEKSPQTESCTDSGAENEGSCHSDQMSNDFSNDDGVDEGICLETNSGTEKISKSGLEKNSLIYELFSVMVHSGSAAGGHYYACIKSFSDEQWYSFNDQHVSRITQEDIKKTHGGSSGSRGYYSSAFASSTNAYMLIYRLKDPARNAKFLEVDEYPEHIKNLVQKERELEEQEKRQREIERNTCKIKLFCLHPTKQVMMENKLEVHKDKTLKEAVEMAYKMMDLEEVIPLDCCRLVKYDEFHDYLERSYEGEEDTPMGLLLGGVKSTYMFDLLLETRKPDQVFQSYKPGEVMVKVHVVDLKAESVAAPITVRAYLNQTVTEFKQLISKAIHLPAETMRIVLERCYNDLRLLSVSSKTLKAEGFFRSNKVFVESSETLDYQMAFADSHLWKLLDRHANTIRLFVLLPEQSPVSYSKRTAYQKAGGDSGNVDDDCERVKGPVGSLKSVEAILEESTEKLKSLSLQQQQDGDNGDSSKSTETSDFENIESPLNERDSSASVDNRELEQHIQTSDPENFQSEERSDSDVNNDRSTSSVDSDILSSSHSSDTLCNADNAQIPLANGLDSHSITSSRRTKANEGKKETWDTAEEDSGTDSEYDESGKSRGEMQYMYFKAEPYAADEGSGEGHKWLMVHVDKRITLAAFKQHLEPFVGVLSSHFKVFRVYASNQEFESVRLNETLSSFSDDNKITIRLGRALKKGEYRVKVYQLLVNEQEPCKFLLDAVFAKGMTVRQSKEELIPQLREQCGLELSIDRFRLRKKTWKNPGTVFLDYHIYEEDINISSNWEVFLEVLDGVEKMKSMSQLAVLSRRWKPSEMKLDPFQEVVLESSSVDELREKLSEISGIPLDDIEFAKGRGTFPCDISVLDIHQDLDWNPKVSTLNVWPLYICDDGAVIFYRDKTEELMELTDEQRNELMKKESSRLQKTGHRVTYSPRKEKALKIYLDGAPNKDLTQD
Method in brief: as §1

USP48 = target: T3, USP48 (UniProt Q86UV5)
T3 sequence (whole entry): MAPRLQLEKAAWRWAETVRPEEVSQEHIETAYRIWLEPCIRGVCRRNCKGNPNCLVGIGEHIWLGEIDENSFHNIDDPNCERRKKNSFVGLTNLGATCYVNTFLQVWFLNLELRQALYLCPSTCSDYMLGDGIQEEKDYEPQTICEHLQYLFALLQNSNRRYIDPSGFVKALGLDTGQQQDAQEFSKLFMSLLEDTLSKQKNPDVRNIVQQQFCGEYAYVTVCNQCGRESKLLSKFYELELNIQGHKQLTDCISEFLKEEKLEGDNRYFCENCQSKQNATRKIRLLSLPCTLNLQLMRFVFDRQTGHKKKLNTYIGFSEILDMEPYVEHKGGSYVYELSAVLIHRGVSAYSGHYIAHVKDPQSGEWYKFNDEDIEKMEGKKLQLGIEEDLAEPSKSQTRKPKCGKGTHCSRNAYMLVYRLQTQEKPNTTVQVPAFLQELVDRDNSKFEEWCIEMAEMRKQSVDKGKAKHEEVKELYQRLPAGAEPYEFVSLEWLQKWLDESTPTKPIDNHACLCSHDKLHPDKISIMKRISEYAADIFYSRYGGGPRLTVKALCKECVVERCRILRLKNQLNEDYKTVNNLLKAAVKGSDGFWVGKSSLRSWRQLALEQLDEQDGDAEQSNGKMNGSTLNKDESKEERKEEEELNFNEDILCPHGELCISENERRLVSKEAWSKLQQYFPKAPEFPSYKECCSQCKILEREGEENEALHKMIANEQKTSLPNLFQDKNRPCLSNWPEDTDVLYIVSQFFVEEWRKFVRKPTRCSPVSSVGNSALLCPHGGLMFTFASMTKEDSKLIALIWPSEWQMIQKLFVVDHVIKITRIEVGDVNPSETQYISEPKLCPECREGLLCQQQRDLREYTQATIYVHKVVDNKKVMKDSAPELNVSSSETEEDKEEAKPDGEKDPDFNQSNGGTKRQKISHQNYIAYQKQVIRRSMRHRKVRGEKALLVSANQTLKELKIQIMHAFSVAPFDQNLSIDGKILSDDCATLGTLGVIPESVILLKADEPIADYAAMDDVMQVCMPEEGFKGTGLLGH
Method in brief: as §1

USP5 = target: T4, USP5 (UniProt P45974)
T4 sequence (whole entry): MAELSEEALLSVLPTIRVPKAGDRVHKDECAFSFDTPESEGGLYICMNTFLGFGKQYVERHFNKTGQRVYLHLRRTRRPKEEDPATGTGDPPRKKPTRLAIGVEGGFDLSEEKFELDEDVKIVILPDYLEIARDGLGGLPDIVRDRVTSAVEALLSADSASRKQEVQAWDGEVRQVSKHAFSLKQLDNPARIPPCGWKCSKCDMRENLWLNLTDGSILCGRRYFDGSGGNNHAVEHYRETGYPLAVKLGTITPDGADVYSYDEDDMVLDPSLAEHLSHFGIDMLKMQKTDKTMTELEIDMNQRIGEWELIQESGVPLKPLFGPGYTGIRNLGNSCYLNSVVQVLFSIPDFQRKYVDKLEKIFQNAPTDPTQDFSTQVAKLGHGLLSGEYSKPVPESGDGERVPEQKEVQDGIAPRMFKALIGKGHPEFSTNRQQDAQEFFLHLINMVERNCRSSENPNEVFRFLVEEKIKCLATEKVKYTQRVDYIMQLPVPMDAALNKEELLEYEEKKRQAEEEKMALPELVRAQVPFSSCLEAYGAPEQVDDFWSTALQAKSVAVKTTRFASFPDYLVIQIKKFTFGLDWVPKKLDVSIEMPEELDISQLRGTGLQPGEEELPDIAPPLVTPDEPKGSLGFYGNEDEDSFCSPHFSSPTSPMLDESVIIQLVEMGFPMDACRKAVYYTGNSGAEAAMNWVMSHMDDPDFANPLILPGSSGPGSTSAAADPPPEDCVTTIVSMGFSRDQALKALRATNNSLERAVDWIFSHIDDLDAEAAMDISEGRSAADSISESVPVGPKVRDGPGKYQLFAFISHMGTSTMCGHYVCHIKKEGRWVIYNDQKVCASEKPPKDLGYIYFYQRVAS
Method in brief: as §1

USP54 = USP54 (UniProt Q70EL1)
Chain of USP54 (Q70EL1 whole entry): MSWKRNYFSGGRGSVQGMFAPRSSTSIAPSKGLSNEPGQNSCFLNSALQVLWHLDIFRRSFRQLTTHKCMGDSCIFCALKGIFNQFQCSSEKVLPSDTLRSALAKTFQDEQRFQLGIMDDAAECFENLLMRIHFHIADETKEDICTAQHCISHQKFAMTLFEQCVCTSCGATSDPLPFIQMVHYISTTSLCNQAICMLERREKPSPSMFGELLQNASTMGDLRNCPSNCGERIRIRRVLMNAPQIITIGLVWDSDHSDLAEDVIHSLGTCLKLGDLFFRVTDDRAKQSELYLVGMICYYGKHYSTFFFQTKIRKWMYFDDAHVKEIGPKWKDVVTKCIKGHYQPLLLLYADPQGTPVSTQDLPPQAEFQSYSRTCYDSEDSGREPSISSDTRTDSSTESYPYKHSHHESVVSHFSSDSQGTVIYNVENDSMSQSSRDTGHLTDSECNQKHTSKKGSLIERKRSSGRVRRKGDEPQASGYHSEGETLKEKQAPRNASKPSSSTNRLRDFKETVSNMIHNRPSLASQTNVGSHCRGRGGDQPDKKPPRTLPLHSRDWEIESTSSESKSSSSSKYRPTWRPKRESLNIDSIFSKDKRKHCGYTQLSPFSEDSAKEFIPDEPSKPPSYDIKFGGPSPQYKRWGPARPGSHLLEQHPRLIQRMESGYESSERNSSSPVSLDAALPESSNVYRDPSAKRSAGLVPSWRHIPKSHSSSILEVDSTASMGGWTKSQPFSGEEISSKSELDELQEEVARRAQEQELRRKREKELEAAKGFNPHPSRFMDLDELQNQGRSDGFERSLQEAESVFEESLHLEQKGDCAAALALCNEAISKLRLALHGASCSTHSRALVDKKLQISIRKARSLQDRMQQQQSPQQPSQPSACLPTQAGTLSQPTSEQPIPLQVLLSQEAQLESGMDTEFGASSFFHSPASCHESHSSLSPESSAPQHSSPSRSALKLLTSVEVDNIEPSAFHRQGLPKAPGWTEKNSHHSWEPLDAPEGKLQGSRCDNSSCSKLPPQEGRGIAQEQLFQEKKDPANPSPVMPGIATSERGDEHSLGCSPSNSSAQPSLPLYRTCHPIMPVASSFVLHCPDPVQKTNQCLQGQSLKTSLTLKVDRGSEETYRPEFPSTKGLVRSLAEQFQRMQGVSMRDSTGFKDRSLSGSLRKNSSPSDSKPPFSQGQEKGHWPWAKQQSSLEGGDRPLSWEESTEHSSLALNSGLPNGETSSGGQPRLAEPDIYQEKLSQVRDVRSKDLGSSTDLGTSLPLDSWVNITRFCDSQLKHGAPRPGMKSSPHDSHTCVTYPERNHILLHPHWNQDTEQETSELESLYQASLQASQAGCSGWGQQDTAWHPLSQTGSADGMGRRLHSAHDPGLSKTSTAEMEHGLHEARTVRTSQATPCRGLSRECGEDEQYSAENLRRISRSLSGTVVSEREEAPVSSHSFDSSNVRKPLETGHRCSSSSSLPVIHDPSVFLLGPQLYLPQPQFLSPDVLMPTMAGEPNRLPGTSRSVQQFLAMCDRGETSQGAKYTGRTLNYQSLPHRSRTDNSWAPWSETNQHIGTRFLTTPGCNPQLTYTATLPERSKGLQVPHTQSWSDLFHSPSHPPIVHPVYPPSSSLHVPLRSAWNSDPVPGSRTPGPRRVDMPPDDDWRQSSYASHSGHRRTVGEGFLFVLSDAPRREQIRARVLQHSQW
Method in brief: as §1

USP7 = USP7 (UniProt Q93009)
Chain of USP7 (Q93009 whole entry, looked up): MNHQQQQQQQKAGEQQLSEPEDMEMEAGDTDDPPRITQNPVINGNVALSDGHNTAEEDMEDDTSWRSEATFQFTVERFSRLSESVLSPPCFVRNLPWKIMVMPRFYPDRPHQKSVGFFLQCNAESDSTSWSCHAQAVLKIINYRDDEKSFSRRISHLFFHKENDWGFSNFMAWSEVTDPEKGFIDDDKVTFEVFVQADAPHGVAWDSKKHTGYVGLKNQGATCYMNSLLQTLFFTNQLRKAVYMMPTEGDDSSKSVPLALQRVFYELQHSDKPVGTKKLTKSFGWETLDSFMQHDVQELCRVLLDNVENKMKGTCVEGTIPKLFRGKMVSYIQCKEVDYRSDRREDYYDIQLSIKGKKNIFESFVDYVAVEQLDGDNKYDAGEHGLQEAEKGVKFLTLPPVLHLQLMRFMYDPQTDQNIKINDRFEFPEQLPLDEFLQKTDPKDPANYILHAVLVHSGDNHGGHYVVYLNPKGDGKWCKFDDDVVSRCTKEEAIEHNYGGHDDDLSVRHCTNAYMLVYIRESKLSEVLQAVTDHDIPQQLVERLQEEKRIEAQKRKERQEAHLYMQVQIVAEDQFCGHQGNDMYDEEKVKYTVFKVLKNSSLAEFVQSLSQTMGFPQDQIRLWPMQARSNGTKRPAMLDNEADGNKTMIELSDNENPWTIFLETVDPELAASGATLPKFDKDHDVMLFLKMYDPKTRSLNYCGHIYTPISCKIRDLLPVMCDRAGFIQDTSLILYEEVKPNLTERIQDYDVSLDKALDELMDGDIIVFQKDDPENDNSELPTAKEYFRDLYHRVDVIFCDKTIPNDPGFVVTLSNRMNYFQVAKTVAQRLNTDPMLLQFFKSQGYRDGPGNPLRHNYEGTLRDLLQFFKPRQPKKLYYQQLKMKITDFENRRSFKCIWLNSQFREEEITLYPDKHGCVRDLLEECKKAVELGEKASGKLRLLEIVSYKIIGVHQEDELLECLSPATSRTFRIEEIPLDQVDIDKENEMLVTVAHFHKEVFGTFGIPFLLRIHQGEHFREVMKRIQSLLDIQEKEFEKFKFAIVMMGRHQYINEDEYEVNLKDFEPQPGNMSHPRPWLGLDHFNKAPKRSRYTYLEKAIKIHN
Method in brief: as §1

USP8 = target: T5, USP8 (UniProt P40818)
T5 sequence (whole entry): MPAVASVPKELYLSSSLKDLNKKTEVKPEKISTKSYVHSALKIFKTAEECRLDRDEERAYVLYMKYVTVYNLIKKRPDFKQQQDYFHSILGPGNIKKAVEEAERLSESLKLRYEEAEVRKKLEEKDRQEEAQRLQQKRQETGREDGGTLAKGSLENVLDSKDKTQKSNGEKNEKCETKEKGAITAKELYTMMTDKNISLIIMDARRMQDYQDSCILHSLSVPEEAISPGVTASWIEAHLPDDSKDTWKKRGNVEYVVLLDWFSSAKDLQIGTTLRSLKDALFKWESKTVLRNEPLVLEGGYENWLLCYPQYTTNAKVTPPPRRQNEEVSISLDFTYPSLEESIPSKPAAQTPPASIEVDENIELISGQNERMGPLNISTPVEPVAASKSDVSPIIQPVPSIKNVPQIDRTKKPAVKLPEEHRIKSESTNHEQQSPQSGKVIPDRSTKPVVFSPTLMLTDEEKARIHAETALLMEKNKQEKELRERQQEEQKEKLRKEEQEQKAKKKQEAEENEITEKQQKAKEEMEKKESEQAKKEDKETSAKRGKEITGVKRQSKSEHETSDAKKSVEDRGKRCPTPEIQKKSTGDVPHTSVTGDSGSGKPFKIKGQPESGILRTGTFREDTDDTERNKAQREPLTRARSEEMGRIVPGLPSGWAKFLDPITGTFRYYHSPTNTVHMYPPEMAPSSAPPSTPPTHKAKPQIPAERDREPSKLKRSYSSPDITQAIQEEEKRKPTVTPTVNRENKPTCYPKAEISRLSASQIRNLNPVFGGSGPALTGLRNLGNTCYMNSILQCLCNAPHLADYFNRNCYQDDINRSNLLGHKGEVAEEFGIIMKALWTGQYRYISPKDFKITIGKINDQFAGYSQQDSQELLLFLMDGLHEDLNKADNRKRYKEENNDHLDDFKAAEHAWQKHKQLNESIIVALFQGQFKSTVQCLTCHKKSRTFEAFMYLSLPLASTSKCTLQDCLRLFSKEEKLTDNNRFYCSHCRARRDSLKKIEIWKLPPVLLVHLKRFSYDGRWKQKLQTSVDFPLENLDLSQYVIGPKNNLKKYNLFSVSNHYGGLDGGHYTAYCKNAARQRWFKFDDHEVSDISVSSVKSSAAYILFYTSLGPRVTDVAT
Method in brief: as §1

Measured: log2 ratio of Biotin-Ahx-Ub-VS probe labelling

O=C(CCl)N1CCc2sccc2C1
active: USP7 -1.34
inactive: USP42 0.32 | USP46 -0.578 | USP47 -0.774 | USP48 -0.677 | USP5 -0.108 | USP54 -0.356 | USP8 0.015

From the supplement of paper PMC11732987, “Enantioselective OTUD7B fragment discovery through chemoproteomics screening and high-throughput optimisation” (Communications Chemistry, 2025)
